# In the library only some 28% were active in any assay of this set; here they are far more common.
# CYP2C19 inh: blocks human cytochrome P450 2C19; CYP2C19 Supersomes, luciferin-H EGE luminescence, 30 min; inhibition, % at 5 µM; P33261; AID 778; 21% of 96,000 active;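 active = CYP2C19 inhibition above a set limit at 5 µM in the primary screen, cut at about 50% in these data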
# CYP2C19 act: increases human CYP2C19 enzyme activity; P33261; recombinant CYP2C19, luciferin-H EGE luminescence; stronger effect = higher value; 0 = fully inhibited enzyme, 1 = untreated enzyme; activation factor at 5 µM; 96,000 tested, under 10 active; AID 1025;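 active = activation factor of at least 2 at 5 µM in the primary screen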
# PLK1 kinase inh: blocks human PLK1 kinase activity | P53350 | recombinant PLK1 kinase, TR-FRET peptide phosphorylation | inhibition, % at 10 µM | 0.53% of 97,000 active;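 active = inhibition of 50% or more in the single-concentration screen; inactive = inhibition below 50%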
# Target sequence (P53350 whole entry, looked up): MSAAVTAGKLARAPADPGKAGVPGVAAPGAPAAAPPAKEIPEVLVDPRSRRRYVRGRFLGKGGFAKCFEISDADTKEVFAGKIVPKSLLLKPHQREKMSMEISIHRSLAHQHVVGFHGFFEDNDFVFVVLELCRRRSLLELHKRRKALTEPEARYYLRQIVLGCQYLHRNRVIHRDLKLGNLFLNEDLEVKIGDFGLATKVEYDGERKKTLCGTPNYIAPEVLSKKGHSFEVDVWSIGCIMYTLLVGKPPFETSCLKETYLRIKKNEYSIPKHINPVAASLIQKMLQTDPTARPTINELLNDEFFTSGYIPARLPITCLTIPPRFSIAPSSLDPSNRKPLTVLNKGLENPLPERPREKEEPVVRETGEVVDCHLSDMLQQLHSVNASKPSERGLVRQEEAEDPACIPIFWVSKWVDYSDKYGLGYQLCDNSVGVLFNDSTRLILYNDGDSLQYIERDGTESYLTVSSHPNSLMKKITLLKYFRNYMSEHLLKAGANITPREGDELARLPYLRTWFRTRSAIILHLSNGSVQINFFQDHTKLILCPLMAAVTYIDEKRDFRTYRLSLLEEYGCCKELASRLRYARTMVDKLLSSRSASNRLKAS
# CYP2C9 act: increases human cytochrome P450 2C9 activity | recombinant CYP2C9, luciferin-H conversion, luminescence; stronger effect = higher value; factor 1 = untreated enzyme, 0 = blocked | AID 1024 | P11712 | 1.4% of 96,000 active | activation factor at 5 µM;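 active = activation factor of 2 or more for CYP2C9 at a 5 µM dose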
# PLK1 PBD inh: inhibitors of human Plk1 polo box domain binding; P53350; Plk1 PBD phosphopeptide binding, fluorescence polarization; inhibition, %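 (tested at about 20 µM)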; 0.13% of 97,000 active; in the data active = inhibition above about 34%, passing the limit was not always enough
# CYP2C9 inhib: blocks human cytochrome P450 2C9. P11712. CYP2C9 Supersomes, luciferin-H conversion, luminescence. inhibition, % at 5 µM. 20% of 96,000 active. AID 777;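 active = blocking of liver enzyme CYP2C9 beyond about 50% at 5 µM, limit read from the data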
# A number is an active result; n = inactive; x = no result shown.
SMILES,CYP2C19 inh,CYP2C19 act,PLK1 kinase inh,CYP2C9 act,PLK1 PBD inh,CYP2C9 inhib
COc1ccccc1-c1cc(C(=O)N/N=C/C=C/c2ccccc2[N+](=O)[O-])c2ccccc2n1,n,n,n,n,n,66
Cn1c(COc2ccccc2)nnc1SCc1cc(=O)[nH]c2ccccc12,71.9,n,n,n,n,77.1
CCOc1ccc(OCc2ccc(C(=O)OCc3ccccn3)o2)cc1,50,n,x,n,x,55
O=C(NCc1ccco1)c1nn2c(C(F)(F)F)cc(-c3cccs3)nc2c1Cl,n,n,n,n,n,55
COc1ccc(CCNc2ccc(C)cc2)cc1,85,n,n,n,n,n
O=C(CCc1ccc(S(=O)(=O)NCCc2ccccc2)cc1)N1CCN(Cc2ccc3c(c2)OCO3)CC1,53,n,n,n,n,n
CCOC(=O)c1c(C)oc2c1c(C=NC1CCS(=O)(=O)C1)c(O)c1ccccc12 (centres undefined),n,n,n,n,n,n
COCCNC(=O)c1cnn2c1NC(c1ccco1)CC2C(F)(F)F (centres undefined),x,x,n,x,n,x
CCCCNC(=O)CC(C(=O)N1CCc2ccccc21)n1ccnc1 (centres undefined),74,n,n,n,n,n
CCC(C)C(NC(=O)c1ccccc1NC(=O)c1ccco1)C(=O)NC1CCCCC1 (centres undefined),n,n,x,n,x,n
CCCCOc1ccc(/C=N/NC(=S)Nc2cccc(C)c2C)cc1,n,n,n,n,n,n
COc1ccc(NC(=O)Cn2nnc(-c3ccccc3F)n2)cc1,n,n,n,n,n,n
COc1ccc(CN2C(=O)C3C4C=CC(C4)C3C2=O)cc1 (centres undefined),n,n,n,n,n,n
CC(=O)C1=C(C)NC(SCC(=O)c2ccc(Cl)c(Cl)c2)=C(C#N)C1c1ccco1 (centres undefined),77.4,n,n,n,n,92.9
Cc1ccc(N(CC(=O)N2CCn3c2nc2ccccc23)S(=O)(=O)c2c(C)n[nH]c2C)cc1,n,n,n,n,n,64
O/N=C/c1cccn1-c1ccc(O)cc1,n,n,n,3,n,n
Cn1c(C(=O)O)c(CC(=O)Nc2ccccc2F)c2ccccc21,59,n,n,n,n,93
O=C(Nc1ncnc2sc3c(c12)CCCCC3)c1ccccc1,51,n,n,n,n,n
CCCc1nc(SCC(N)=O)[nH]c(=O)c1CC,n,n,x,n,x,n
CCO/C(C)=C1\C(=O)Nc2ccccc21,n,n,n,n,n,n
O=C(CCc1ccccc1)NC(NC(=S)Nc1ccc(Br)cc1)C(Cl)(Cl)Cl (centres undefined),n,n,n,n,n,97
N#Cc1cn(Cc2cccc(Cl)c2)c2ccccc12,93,n,n,n,n,93
N#Cc1cnn(-c2ncnc3sc4c(c23)CCCC4)c1N,n,n,n,n,n,89.2
O=C(NCC1CCCO1)c1ccc(N2CCCCC2)nc1 (centres undefined),n,n,n,n,n,n
Cc1ccc(S(=O)(=O)c2nc(-c3cccs3)oc2SCC(N)=O)cc1,n,n,n,n,n,n
SMILES,CYP2C19 inh,CYP2C19 act,PLK1 kinase inh,CYP2C9 act,PLK1 PBD inh,CYP2C9 inhib
c1ccc2c(Cn3nnc4ccccc43)cccc2c1,n,n,n,2.5,n,n
CCC(C)(C)NC(=O)Cc1ccccc1OC,n,n,n,n,n,n
O=C(Nc1cccc2ccccc12)c1ccc(Cn2cc(Cl)cn2)cc1,n,n,n,2.6,n,n
COc1ccc(CCNC(=O)COc2ccc(S(=O)(=O)NC3CCCCC3)cc2Cl)cc1,64,n,n,n,n,85
N#Cc1ccc(NC(=O)C2CC(c3ccc(F)cc3)=NO2)cc1 (centres undefined),n,n,n,n,n,n
Cc1nn(C)c(Cl)c1NC(=O)OCc1ccccc1,n,n,n,n,n,n
O=C(O)c1ccc2c(c1)N(Cc1ccccc1)C(=O)c1ccccc1S2=O (centres undefined),n,n,x,n,x,n
Cc1cc(NC(=O)CCC(=O)N(c2ccc(F)cc2)C(C(=O)NC2CCCC2)c2ccncc2)no1 (centres undefined),n,n,n,n,n,n
Cc1cccc(OCCCn2c(CCNC(=O)C(C)C)nc3ccccc32)c1,x,x,n,x,n,x
NC(=O)NC(c1ccccc1)c1ccccc1F (centres undefined),72,n,n,n,n,n
CCOC(=O)c1c(C)c(C(=O)NCc2ccccn2)c(C)n1C,n,n,n,n,n,n
CC(C)OCCCNC(=O)c1cc2c(s1)CS(=O)(=O)C2,n,n,n,n,n,n
CCCCOC(=O)CSc1nnc(N)s1,52,n,n,n,n,n

# Screens as filed in PubChem BioAssay.
